Screening data (PubChem)
Shown are actives, neighbours in structure and some others; about 3.3% of the full set was active somewhere.
Smad3 FoxH1 inh: Smad3/FoxH1 peptide binding inhibitors, primary screen, biochemical, TR-FRET; hit rate 0.29% among 88,000; Mothers against decapentaplegic homolog 3 (Homo sapiens), P84022; inhibition, % at 25 µM; TR-FRET Smad3/Dy647-FoxH1 peptide binding, europium anti-His;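 active = compounds that reduce the energy-transfer binding signal between the protein and its labelled peptide by more than half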
ERa coact inh: ERα–SRC-1 coactivator interaction inhibitors, primary screen, biochemical, TR-FRET, ERα LBD, estradiol-bound | Estrogen receptor (Homo sapiens), P03372 | AID 629, 2007 | hit rate 1.7% among 86,000 | inhibition, % at 25.6 µM | TR-FRET ER-alpha LBD / SRC-1 peptide; in the data active = inhibition above about 50%
Plk1 PBD FP: Plk1 polo box domain binding inhibitors, primary screen, biochemical, fluorescence polarization; Serine/threonine-protein kinase PLK1 (Homo sapiens), P53350; Plk1 PBD phosphopeptide binding; inhibition, %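 (tested at about 20 µM)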; hit rate 0.13% among 97,000; AID 693, 2007; in the data active = inhibition above about 34%, passing the limit was not always enough
Target sequence (P53350 whole entry, looked up, the tested form may be a part): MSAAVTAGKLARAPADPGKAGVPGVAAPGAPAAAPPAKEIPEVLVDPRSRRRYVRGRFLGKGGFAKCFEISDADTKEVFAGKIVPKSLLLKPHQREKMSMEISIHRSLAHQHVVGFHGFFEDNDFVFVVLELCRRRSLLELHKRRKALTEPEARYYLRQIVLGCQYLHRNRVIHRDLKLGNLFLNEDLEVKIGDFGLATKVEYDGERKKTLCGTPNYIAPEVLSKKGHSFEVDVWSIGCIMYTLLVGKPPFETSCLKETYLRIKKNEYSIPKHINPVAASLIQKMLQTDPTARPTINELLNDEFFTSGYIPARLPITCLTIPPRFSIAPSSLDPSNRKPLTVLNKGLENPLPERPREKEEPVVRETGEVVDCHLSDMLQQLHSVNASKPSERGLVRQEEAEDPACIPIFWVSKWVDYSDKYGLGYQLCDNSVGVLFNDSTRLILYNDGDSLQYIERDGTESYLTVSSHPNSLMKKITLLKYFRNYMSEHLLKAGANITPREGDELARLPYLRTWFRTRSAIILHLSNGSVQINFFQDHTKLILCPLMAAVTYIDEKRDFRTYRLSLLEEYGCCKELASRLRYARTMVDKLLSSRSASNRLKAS
ERb coact inh: inhibitors of ERβ-SRC1 coactivator interaction, primary screen, biochemical, TR-FRET, ERβ LBD, SRC-1 peptide | Estrogen receptor beta (Homo sapiens), Q92731 | TR-FRET ER-beta LBD / SRC1-Cy5 peptide binding; receptor agonist-loaded with 1 µM estradiol | inhibition, % at 25.6 µM | hit rate 1.3% among 86,000 | AID 633, 2007;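 active = compounds whose percent inhibition of the receptor-coactivator binding signal exceeds about 50% in the single-dose screen, limit read from the data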
PLK1 kinase inh: human PLK1 kinase inhibitors, primary screen, biochemical, TR-FRET; recombinant PLK1 kinase, TR-FRET peptide phosphorylation; inhibition, % at 10 µM; hit rate 0.53% among 97,000;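 active = inhibition of 50% or more in the single-concentration screen; inactive = inhibition below 50%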
ERa SRC1 pot: enhancers of ERα–SRC-1 coactivator binding, primary screen, biochemical, TR-FRET, ERα LBD, low estradiol; Estrogen receptor (Homo sapiens), P03372; TR-FRET ERalpha-LBD/SRC-Cy5 coactivator binding, 2 h; 100 = basal binding, no effect; coactivator binding (% of control), % at 25.6 µM; hit rate 1.3% among 86,000; in the data active = activity above about 200%;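 note: binding measured in presence of low estradiol as agonist stimulus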
Numbers stand for hits; i = inactive; nt = no result given; + = active, no number; [ ] = remark or other dose.

SMILES | Smad3 FoxH1 inh | ERa coact inh | Plk1 PBD FP | ERb coact inh | PLK1 kinase inh | ERa SRC1 pot
CCOC(=O)c1nc[nH]c1C | nt | nt | i | nt | i | nt
Cc1cccc2cc(C#N)c(SCC(=O)Nc3ccccc3N3CCOCC3)nc12 | i | i | i | i | i | 295[fluorescence artefact?]
C/C(N)=C(/C#N)C(=O)CSc1nnc(Nc2cccc(C)c2C)s1 | i | 52[fluorescence artefact?] | i | 65 | i | i
CCOC(=O)c1ccc(NC(=O)N2CCc3ccccc32)cc1 | i | i | i | i | i | 241[fluorescence artefact?]
O=c1c2ccccc2nnn1CSc1nnc(-c2cccnc2)n1-c1ccccc1F | i | i | i | i | i | i
Cc1cc2oc(=O)cc(CN3CCN(Cc4ccccc4)CC3)c2cc1Cl | i | i | i | i | i | i
CCCC(=O)NC1C2CC3CC(C2)CC1C3 (stereo not given) | i | 83.3[fluorescence artefact?] | i | i | i | i
NS(=O)(=O)c1cc(Br)c(N=Nc2ccc(O)c3ncccc23)c(Br)c1 | 77 | nt | nt | nt | nt | nt
O=P(O)(O)OP(=O)(O)O | i | nt | nt | nt | nt | nt
COCCn1c(C)cc(C(=O)CSc2nc(C)nc3sc4c(c23)CCC4)c1C | i | i | i | i | i | 369.9[fluorescence artefact?]
Cc1cc(C(=O)CSc2nc3ccccc3c(=O)n2C)c(C)n1Cc1ccc2c(c1)OCO2 | i | i | i | i | i | +[fluorescence artefact?]
COc1nc2ccccc2cc1-c1noc(-c2cccnc2)n1 | i | i | nt | i | nt | 215[fluorescence artefact?]
O=C(O)c1ccncc1.O=C(O)c1ccncc1.[Cl][Pt]([Cl])([Cl])[Cl] | 71.6 | nt | nt | nt | nt | nt
O=c1c2c3nc4ccccc4nc3n(-c3ccc4c(c3)OCCO4)c2ncn1CC1CCCO1 (stereo not given) | i | 69 | nt | i | nt | i
CN(CCO)Cc1ncccc1O | i | nt | nt | nt | nt | nt
O=C(NCc1ccco1)c1ccc(Cn2c(=O)c3sccc3n(Cc3cccc(F)c3)c2=O)cc1 | i | 57.3[fluorescence artefact?] | i | i | i | i
O=C(CSc1nc2ccccc2c2ccccc12)c1ccccc1 | i | nt | nt | nt | nt | nt
COc1cc(/C=C2/C(=N)N3C=CSC3=NC2=O)ccc1OCCCOc1c(C)cccc1C | i | 90[fluorescence artefact?] | i | i | i | i
CCOc1ccc(CSC(CC(=O)O)C(=O)O)cc1 (stereo not given) | i | i | i | i | i | i
Cn1nc([N+](=O)[O-])c2c(-c3nc4ccccc4s3)c(N)n(C3CCCCC3)c2c1=O | i | 93 | i | 65 | i | i
Cc1cc(C)c2c(=O)[nH]c(SCC(=O)c3ccc(C(C)C)cc3)nc2n1 | i | i | i | i | i | 558[fluorescence artefact?]
Cc1ccc2c(c1)[nH]c1c(=O)n(CCC3=CCCCC3)cnc12 | nt | nt | i | nt | i | nt
CC(CC(=O)O)(CC(=O)O)C(=O)O | i | nt | nt | nt | nt | nt
CCOC(=O)N1CCc2c(sc(NC(=O)c3ccc(S(=O)(=O)N4CCCC4)cc3)c2C#N)C1 | i | i | nt | i | nt | 245.4
O=C(O)c1ccc2c(c1)OCCO2 | i | 77[fluorescence artefact?] | i | i | i | i
SMILES | Smad3 FoxH1 inh | ERa coact inh | Plk1 PBD FP | ERb coact inh | PLK1 kinase inh | ERa SRC1 pot
CCc1nc(SCC(N)=O)c2c(=O)n(C)c(=O)n(C)c2n1 | i | i | i | i | i | i
Cc1cccc(S(=O)(=O)c2c(N)n(/N=C/c3ccco3)c3nc4ccccc4nc23)c1 | i | i | i | i | i | 252.6
CCOC(=O)c1ccc(Nc2ncnc3ccc(C)cc23)cc1 | i | i | i | i | i | i
COc1cc(S(=O)(=O)Nc2c(C)cc(C)cc2C)ccc1Cl | i | i | i | 63.4[fluorescence artefact?] | i | i
O=C/C(=C\Nc1ccccn1)c1nc2cc(Cl)ccc2o1 | i | 65.9[fluorescence artefact?] | i | i | i | i
Cc1ccc(-c2nc(S(=O)(=O)c3ccc(F)cc3)c(SCC(=O)NCC3CCCO3)o2)cc1 (stereo not given) | i | 67[fluorescence artefact?] | i | i | i | i
O=[N+]([O-])c1ccc2c(c1)c(S(=O)(=O)O)cc1nonc12 | i | nt | nt | nt | nt | nt
Cc1nn(Cc2ccc(C(=O)Nc3nc4c(C)cccc4s3)o2)c(C)c1Br | i | 50.3 | i | i | i | i
COc1cccc2sc(Nc3nnc(-c4cccs4)o3)nc12 | i | i | i | i | i | i
COCCNC(=O)CSc1ncnc2sccc12 | i | i | i | i | i | i
O=c1cc(CN2CCN(c3cccc(Cl)c3)CC2)c2cc(O)c(-c3ccccc3)cc2o1 | nt | nt | i | nt | i | nt
O=C(CCn1c(=O)c2sccc2n(CC(=O)NCc2ccco2)c1=O)NCc1ccccc1 | i | i | i | i | i | i
CC1=NOC(=O)/C1=C/c1ccc(-c2ccc(Cl)cc2)o1 | i | 64.4[fluorescence artefact?] | i | i | i | i
Cc1ccc(CNC(=O)c2cc3c(C)nc4ccccc4c3o2)cc1 | i | 56.7[fluorescence artefact?] | i | i | i | i
Oc1c(Br)cc(Br)cc1CN(Cc1cc(Br)cc(Br)c1O)C1CCCCC1 | i | nt | nt | nt | nt | nt
COC(=O)c1ccc(CSc2nc3c(cnn3-c3ccc(Cl)cc3)c(=O)[nH]2)o1 | i | i | i | i | i | 343[fluorescence artefact?]
CCOc1ccc(N(CC(=O)NCc2ccc(F)cc2)S(=O)(=O)c2c(C)noc2C)cc1 | i | i | i | i | 67 | i
COC(=O)C1C2C=CC3(CN(c4cccc(C)c4)C(=O)C13)O2 (stereo not given) | i | i | i | i | i | i
Nc1ccc2nc3n(c(=O)c2c1)CCC3 | i | i | i | i | i | 215
Cc1cc(SCC(=O)N2CCCC2)nc2ccccc12 | i | i | i | i | i | i
Cc1[nH]nc2c1C(c1ccsc1C)C(C#N)=C(N)O2 (stereo not given) | nt | nt | i | nt | 61 | nt
Cc1cc(SCC(=O)c2ccc3c(c2)OCO3)nc2ccccc12 | i | i | i | i | i | 441[fluorescence artefact?]
Cc1[nH]nc2c1C(c1ccsc1)C(C#N)=C(N)O2 (stereo not given) | nt | nt | i | nt | 52 | nt
O=C(NC(NC(=S)Nc1cccc(Cl)c1)C(Cl)(Cl)Cl)OCc1ccccc1 (stereo not given) | nt | nt | i | nt | i | nt
CC(C)c1nnc(NC(=O)CCC(=O)N2CCN(c3ccccn3)CC2)s1 | i | i | i | i | i | i
COc1nc(-c2ccccc2)ccc1-c1noc(-c2cccnc2)n1 | i | i | i | i | i | 487[fluorescence artefact?]
CC[C@@]1([N+](=O)[O-])C[C@H]2C=C[C@@H]1C2 | i | nt | nt | nt | nt | nt
CC1=CC(=O)CC(C)(C)[C@]1(O)/C=C/C(C)=C/C(=O)O | i | nt | nt | nt | nt | nt
